Results filed as inconclusive are left out. Calls of active or inactive are those of the source. The calls were made as follows, unless noted: active = hit-call score of the fitted dose curve at least 0.9, where 1 is the maximum; inactive = score below 0.9.
Columns and labels:
[1] = CCTE_Mundy_HCI_iCellGluta_NOG_NeuriteLength: CCTE's Neurite Outgrowth Assay in iCellGluta cells for Neurite Length, Mundy Lab (AID 2284318; active = hit-call score of the fitted dose curve at least 0.9, where 1 is the maximum)
Method in brief: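 Automated high-content imaging of betaIII-tubulin (Alexa Fluor-488) and Hoechst-stained cells gave neurite length, normalized to the DMSO baseline.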

[2] = IUF_NPC1_cytotoxicity_72hr: Cytotoxicity Assessment at 72 hours in the Leibniz Research Institute for Environmental Medicine (IUF) Neural Progenitor Cell Proliferation Assay (NPC1) (AID 2284332; active = hit-call score of the fitted dose curve at least 0.9, where 1 is the maximum;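 also: rising LDH signal means more cytotoxicity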)
Method in brief: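 Readout is fluorescence from LDH-dependent resazurin conversion, sampled from culture medium after compound contact lasting 72 h. Each well holds one 0.25-0.35 mm human progenitor sphere kept at 37C, 5% CO2 with EGF and FGF.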

[3] = CCTE_Mundy_HCI_iCellGluta_NOG_NeuronCount: CCTE's Neurite Outgrowth Assay in iCellGluta cells for Neuron Count, Mundy Lab (AID 2284340; active = hit-call score of the fitted dose curve at least 0.9, where 1 is the maximum;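 also: cells fixed about 48 h after compound addition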)
Method in brief: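 Neuron count read by automated high-content imaging of Hoechst 33342 and betaIII-tubulin/Alexa Fluor-488 labelling in human iPSC glutamatergic neurons. Activity fitted relative to DMSO.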

[4] = CCTE_Mundy_HCI_iCellGluta_NOG_NeuriteCount: CCTE's Neurite Outgrowth Assay in iCellGluta cells for Neurite Count, Mundy Lab (AID 2284342; active = hit-call score of the fitted dose curve at least 0.9, where 1 is the maximum;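 also: chemical exposure about 48 hours starting 2 hours after plating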)
[5] = test system: IYD (gene 389434); test: CCTE_GLTED_hIYD: CCTE's human Iodotyrosine Deiodinase (xIYD) Inhibition Assay, Great Lakes Toxicology and Ecology Division (GLTED) Lab (AID 2284317; active = hit-call score of the fitted dose curve at least 0.9, where 1 is the maximum;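 also: cell-free human IYD enzyme made in baculovirus insect cells; iodide freed from monoiodotyrosine measured by cerium arsenite color change at 420 nm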)
Method in brief: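 Iodide liberated from monoiodotyrosine by baculovirus-expressed human IYD over 3 h was determined colorimetrically (Sandell-Kolthoff, 420 nm) after Dowex separation; inhibition is loss of signal versus DMSO.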

[6] = CCTE_Deisenroth_5AR_NBTE_donor: CCTE's 5alpha-reductase NanoBRET Target Engagement Assay […], Deisenroth Lab (AID 2284319); details: actives raise or lower the signal
Method in brief: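 HEK293T cells transiently expressing SRD5A2-NanoLuc, exposed 5 h to chemicals (8 points, 10 nM - 29.9 uM), with testosterone tracer for the final 2 h. Donor luminescence at 460 nm read after Nano-Glo substrate plus extracellular NanoLuc inhibitor; bidirectional fit versus DMSO.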

[7] = CCTE_Deisenroth_5AR_NBTE_acceptor: CCTE's 5alpha-reductase NanoBRET Target Engagement Assay - Autofluorescence Screen, Deisenroth Lab (AID 2284321); details: actives raise or lower the signal;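 also: compound fluorescence in the acceptor channel under 460 nm excitation flags autofluorescence artifacts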
Method in brief: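 Acceptor fluorescence intensity was read as an artifact-detection endpoint. Test chemicals at an assumed nominal 100 uM were excited at 460 nm across three independent runs. Activity was fitted bidirectionally against DMSO.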

[8] = test system: SRD5A2 (gene 6716); test: CCTE_Deisenroth_5AR_NBTE_ratio: CCTE's 5alpha-reductase NanoBRET Target Engagement Assay - Ratio, Deisenroth Lab (AID 2284322); details: actives raise or lower the signal
Method in brief: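 SRD5A2-NanoLuc HEK293T; cmpd 10 nM-29.9 uM, 3 h preinc + testosterone tracer 2 h; NanoBRET ratio 650/460; bidirectional fit vs DMSO.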

[9] = test system: SERPINA7 (gene 6906); test: CCTE_GLTED_hTBG: CCTE's human Thyroxine-binding Globulin (TBG) Inhibition Assay, Great Lakes Toxicology and Ecology Division (GLTED) Lab (AID 2284343; active = hit-call score of the fitted dose curve at least 0.9, where 1 is the maximum;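 also: active chemicals lower fluorescence versus DMSO baseline by displacing probe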)
Method in brief: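 Steps: combine TBG with chemical; incubate 2 hours so that disruptors release ANSA; record fluorescence (380 ex, 475 em). Loss of signal was fitted against DMSO controls.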

[10] = test system: Brachyury (BRA) Protein Expression, Deisenroth Lab, TBXT (gene 6862); test: CCTE_Deisenroth_DEVTOX-GLR_legacy_Bra: (Legacy) CCTE's DevTox GLR-Endo Assay Evaluation of Brachyury (BRA) Protein Expression, Deisenroth Lab (AID 2284329)
Method in brief: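 Percent Bra-positive cells, scored by high-content imaging against a threshold of 5x BMAD over the undifferentiated control median, with the 0.2% DMSO median subtracted. RUES2-GLR cultures were dosed twice at 24 h intervals across a 48 h differentiation, at 1 nM–200 uM in ten steps, with n=4 replicates.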

[11] = CCTE_Deisenroth_DEVTOX-GLR_legacy_CellCount: (Legacy) Viability Assessment in CCTE's DevTox GLR-Endo Assay, Deisenroth Lab (AID 2284331); details: actives raise or lower the signal
Method in brief: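 Human pluripotent RUES2-GLR cells differentiated 48 h with two 24-h-interval exposures, 10-point 1 nM–200 uM series, 0.2% DMSO. Fixed nuclei counted by high-content imaging (5 fields/well); bidirectional fit vs DMSO, n≥4.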

[12] = test system: SRY-box transcription factor 17 (SOX17) Protein Expression, Deisenroth Lab, SOX17 (gene 64321); test: CCTE_Deisenroth_DEVTOX-GLR_legacy_Sox17: (Legacy) CCTE's DevTox GLR-Endo Assay Evaluation of SRY-box transcription factor 17 (SOX17) Protein Expression, Deisenroth Lab (AID 2284341); details: actives raise or lower the signal
Method in brief: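 RUES2-GLR human pluripotent cells differentiated toward endoderm for 48 h, dosed twice at 24 h intervals (1 nM–200 uM, 10 points). Imaging gives % SOX17+ cells (intensity >5x BMAD above pluripotent control median); bidirectional fit versus 0.2% DMSO.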

[13] = test system: SRY-box transcription factor 2 (SOX2) Protein Expression, Deisenroth Lab, SOX2 (gene 6657); test: CCTE_Deisenroth_DEVTOX-GLR_legacy_Sox2: (Legacy) CCTE's DevTox GLR-Endo Assay Evaluation of SRY-box transcription factor 2 (SOX2) Protein Expression, Deisenroth Lab (AID 2284346)
Method in brief: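 Percent Sox2-positive cells was scored by high-content imaging of 5 fields per well. Positivity cutoff was 5x BMAD over the directed endoderm control, and the DMSO median was subtracted. Cells were RUES2-GLR, dosed twice at 24-h intervals over 48 h of differentiation (1 nM-200 uM).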

[14] = TAMU_PeakParms_SingleDonor1434_Asystole: Texas A&M University (TAMU) 1.5-hr Human Induced Pluripotent Stem Cell (iPSC)-derived Cardiomyocytes Calcium (Ca+2) Flux Assay for Cardiotoxicity: Asystole (quiescence of beating) (AID 2284328; active = hit-call score of the fitted dose curve at least 0.9, where 1 is the maximum)
Method in brief: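 Average Ca2+-flux peak frequency (beats/s) was recorded in single-donor iPSC-derived cardiomyocytes after 90 min exposure (0.2–100 uM final, 0.5% DMSO). Asystole POD set as EC95 against DMSO, no preprocessing.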

## COCCOCCOCCO
[1]
  outcome: inactive
[2]
  outcome: inactive
[3]
  outcome: inactive
[4]
  outcome: inactive

## CCCCCCCCC=CCCCCCCCC1=NCCN1CCO
[5]
  AC50: 66.2 µM (active)

## COCCc1ccc(OCC(O)CNC(C)C)cc1 (stereo not drawn)
[1]
  outcome: inactive
[2]
  outcome: inactive
[3]
  outcome: inactive
[4]
  outcome: inactive

## O=C(Nc1ccc2c(O)c(N=Nc3ccc(N=Nc4ccc(S(=O)(=O)O)cc4)cc3)c(S(=O)(=O)O)cc2c1)c1ccccc1
[5]
  AC50: 91.3 µM (active)
[6]
  AC50: 9.98 µM (active)
[7]
  outcome: inactive
[8]
  AC50: 11.6 µM (active)
[9]
  AC50: 16.6 µM (active)

## CC(CN=Cc1ccccc1O)N=Cc1ccccc1O (stereo not drawn)
[6]
  outcome: inactive
[7]
  outcome: inactive
[8]
  outcome: inactive

## CS(=O)(=O)OCCCCOS(C)(=O)=O
[10]
  outcome: inactive
[11]
  AC50: 14.6 µM (active)
[12]
  AC50: 47.3 µM (active)
[13]
  AC50: 77 µM (active)

## CCCCCCCCCCCCCCN(CCO)CCO
[5]
  AC50: 38.6 µM (active)
[6]
  AC50: 62.3 µM (active)
[7]
  AC50: 50 µM (active)
[8]
  AC50: 77.7 µM (active)

## Oc1c(Cl)cc(Cl)c(Cl)c1Cc1c(O)c(Cl)cc(Cl)c1Cl
[14]
  AC50: 2.11 µM (active)
[2]
  outcome: inactive

## C[C@H]1O[C@@H](O[C@H]2[C@@H](O)C[C@H](O[C@H]3[C@@H](O)C[C@H](O[C@H]4CC[C@@]5(C)[C@H](CC[C@@H]6[C@@H]5C[C@@H](O)[C@]5(C)[C@@H](C7=CC(=O)OC7)CC[C@]65O)C4)O[C@@H]3C)O[C@@H]2C)C[C@H](O)[C@@H]1O
[6]
  outcome: inactive
[7]
  outcome: inactive
[8]
  AC50: 0.354 µM (active)

## CCCCCCCC(=O)OCC(O)CO (stereo not drawn)
[6]
  outcome: inactive
[7]
  outcome: inactive
[8]
  outcome: inactive

## CCCCCCCCCCCCCC(=O)OCC(O)CO (stereo not drawn)
[5]
  AC50: 100 µM (active)

## BrCc1cccc(Oc2ccccc2)c1
[9]
  AC50: 23.3 µM (active)

## CCc1cc(Cc2cc(CC)cc(C(C)(C)C)c2O)c(O)c(C(C)(C)C)c1
[5]
  AC50: 102 µM (active)

## Cc1ccc(S(=O)(=O)Oc2ccc(N=Nc3ccc(-c4ccc(N=Nc5c(O)ccc6cc(S(=O)(=O)O)cc(S(=O)(=O)O)c56)c(C)c4)cc3C)cc2)cc1
[5]
  AC50: 44.4 µM (active)
[6]
  outcome: inactive
[7]
  outcome: inactive
[8]
  AC50: 11.9 µM (active)
[9]
  AC50: 3.93 µM (active)

## C=C[Si]1(C)O[Si](C)(C=C)O[Si](C)(C=C)O[Si](C)(C=C)O1 (stereo not drawn)
[9]
  outcome: inactive

## OCc1cccc(Oc2ccccc2)c1
[9]
  AC50: 27.4 µM (active)

## CCCCCCC(CO)CCCC (stereo not drawn)
[9]
  AC50: 24.2 µM (active)

## C=CC(=O)OCCCC
[6]
  outcome: inactive
[7]
  outcome: inactive
[8]
  outcome: inactive

## CCCCC(CC)COC(=O)c1ccc(O)cc1 (stereo not drawn)
[5]
  AC50: 44.3 µM (active)
[9]
  AC50: 5.72 µM (active)

## CC(=O)O[C@H]1C[C@@H]2CC[C@@]1(C)C2(C)C
[6]
  outcome: inactive
[7]
  outcome: inactive
[8]
  outcome: inactive

## Cc1cc(S(=O)(=O)O)ccc1N=Nc1c(O)ccc2ccccc12
[6]
  AC50: 18.3 µM (active)
[7]
  outcome: inactive
[8]
  AC50: 25 µM (active)

## Nc1ccccc1[N+](=O)[O-]
[6]
  outcome: inactive
[7]
  outcome: inactive
[8]
  AC50: 50 µM (active)

## COc1ccc(N=Nc2cc(C)c(N=Nc3ccc(S(=O)(=O)O)cc3)cc2OC)cc1
[5]
  outcome: inactive
[6]
  AC50: 50 µM (active)
[7]
  AC50: 40.6 µM (active)
[8]
  AC50: 87 µM (active)
[9]
  AC50: 35.5 µM (active)
